SMILES strings stand for the structures. Counter-ions that a name gives are not always drawn.

For the experiment, the system named is Saccharomyces cerevisiae BY4741 SeMeCo community. Briefly: z-score of subpopulation abundance vs DMSO median, subpopulation auxotrophic for LUM; higher = larger share of this subpopulation than in DMSO controls. The conditions noted are these: 10 µM; 24 h; SM minimal medium; subpopulation (auxotrophy): LUM. The procedure:
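Fluorescent four-plasmid SeMeCo (self-establishing metabolically cooperating S. cerevisiae BY4741 community; plasmids pH-mRuby2, pL-mWasabi, pU-eCFP, pM-TagRFP657) was grown 24 h in minimal SM medium with each Selleck FDA-approved drug at 10 µM in 384-well plates. Cells were fixed and imaged by high-content confocal microscopy. For each auxotrophic subpopulation (and the prototroph), a z-score gives the deviation from the DMSO vehicle-control population median.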
In the case of `CCCCCCCCCCCCCCCC[n+]1ccccc1` [Cetylpyridinium Chloride], the “z-score of subpopulation abundance” value came out at 7.62. The same measure for `C=C[C@H]1CN2CC[C@H]1C[C@H]2[C@H](O)c1ccnc2ccccc12` [Cinchonidine]: 0.19; for `COc1ccc(C=O)cc1` [p-Anisaldehyde]: -0.69. On to `Cc1cc(O)ccc1Cl` [Chlorocresol], for which the “z-score of subpopulation abundance” value is -0.61.

As for `CN1[C@@H]2C[C@@H](OC(=O)[C@H](CO)c3ccccc3)C[C@H]1[C@@H]1O[C@@H]12` [Scopolamine HBr], the “z-score of subpopulation abundance” value is -0.9.

On to `CC1(C)SC2C(N)C(=O)N2C1C(=O)O` (stereo not given) [6-Aminopenicillanic acid], for which the “z-score of subpopulation abundance” value is -0.93. As to `CN1[C@@H]2CC[C@H]1C[C@@H](OC(=O)[C@H](CO)c1ccccc1)C2` [Hyoscyamine], the “z-score of subpopulation abundance” value is -0.43. Under `CN1[C@@H]2C[C@@H](OC(=O)[C@H](CO)c3ccccc3)C[C@H]1[C@@H]1O[C@@H]12` [Scopolamine HBr trihydrate] stands -0.33. On to `C=CN1CCCC1=O.II` [Povidone iodine], for which the “z-score of subpopulation abundance” value amounted to 0.83. With `O=c1[nH]c2ccccc2n1CCCN1CCC(n2c(=O)[nH]c3cc(Cl)ccc32)CC1` [Domperidone], the “z-score of subpopulation abundance” value was -0.33. Take `CCCN1C[C@H](CSC)C[C@@H]2c3cccc4[nH]cc(c34)C[C@H]21` [Pergolide Mesylate]: the “z-score of subpopulation abundance” value was -0.65. In the case of `CN(C)C(=O)Oc1ccc[n+](C)c1` [Pyridostigmine Bromide], the “z-score of subpopulation abundance” value was -0.35.

Consider `CCN1CC2(OC(=O)c3ccccc3NC(C)=O)CCC(OC)C34C1C(CC23)C1(O)CC(OC)C2CC4C1(O)C2OC` (stereo not given) [Lappaconitine], for which the “z-score of subpopulation abundance” value amounted to 0.98.

In the case of `CCOC(=O)Nc1ccc(NCc2ccc(F)cc2)cc1N` [Retigabine 2HCl], the “z-score of subpopulation abundance” value is -0.01. The same measure for `C[N+]12CCC(CC1)C(OC(=O)C(O)(c1ccccc1)c1ccccc1)C2` (stereo not given) [Clidinium Bromide]: -0.9. Under `CN[C@@H]1[C@@H](O)[C@@H](O[C@@H]2[C@@H](O)[C@H](O[C@H]3O[C@H]([C@@H](C)O)[C@@H](O)[C@H](O)[C@H]3N)[C@@H](N)C[C@H]2N)OC[C@]1(C)O` [Geneticin (G418 Sulfate)] stands -0.36; under `CC[C@@]1(O)C(=O)OCc2c1cc1n(c2=O)Cc2cc3ccccc3nc2-1` [Camptothecin], -0.25; under `COc1ccc(C(CN(C)C)C2(O)CCCCC2)cc1` (stereo not given) [Venlafaxine HCl], 1.02. In the case of `Nc1ccncc1` [4-Aminopyridine], the “z-score of subpopulation abundance” value was 0.34. The same measure for `Oc1cccc2cccnc12` [8-Hydroxyquinoline]: -0.89. The same measure for `C=CCN1C[C@H](C(=O)N(CCCN(C)C)C(=O)NCC)C[C@@H]2c3cccc4[nH]cc(c34)C[C@H]21` [Cabergoline]: 0.18. On to `CNC1CC(N)C(O)C(OC2OC(CO)C(O)C3OC4(OC(C(N)CO)C(O)C(O)C4O)OC23)C1O` (stereo not given) [Hygromycin B], for which the “z-score of subpopulation abundance” value is -0.17.

For the compound `O=C(O[C@H]1C[N+]2(CCCOc3ccccc3)CCC1CC2)C(O)(c1cccs1)c1cccs1` [Aclidinium Bromide], the “z-score of subpopulation abundance” value is -0.16.

`CC(C)=CCOc1c2occc2cc2ccc(=O)oc12` [Imperatorin]: the “z-score of subpopulation abundance” value worked out at 0.74. The same measure for `CN(C)[C@@H]1C(=O)C(C(N)=O)=C(O)[C@@]2(O)C(=O)C3=C(O)c4c(O)cccc4[C@@](C)(O)[C@H]3[C@H](O)[C@@H]12` [Oxytetracycline (Terramycin)]: 0.18; for `NCC(O)c1ccc(O)cc1` (racemic) [(+,-)-Octopamine HCl]: 0.58. As to `NC(=O)CN1CCCC1=O` [Piracetam], the “z-score of subpopulation abundance” value is 2.09. Under `CC(C)(O)C(Cl)(Cl)Cl` [Chlorobutanol] stands 0.26. Take `C[C@@H]1O[C@@H](O[C@H]2C[C@@H](O)[C@]3(CO)[C@H]4[C@H](O)C[C@]5(C)[C@@H](C6=CC(=O)OC6)CC[C@]5(O)[C@@H]4CC[C@]3(O)C2)[C@H](O)[C@H](O)[C@H]1O` [Ouabain]: the “z-score of subpopulation abundance” value was -0.83. As to `Nc1nc(N)nc(NC2CC2)n1` [Cyromazine], the “z-score of subpopulation abundance” value came to 0.89. For `C[N+](C)(C)CCCCCCCCCC[N+](C)(C)C` [Decamethonium Bromide], the “z-score of subpopulation abundance” value amounted to 0.08. In the case of `CC(C)N(CCC(C(N)=O)(c1ccccc1)c1ccccn1)C(C)C` (stereo not given) [Disopyramide], the “z-score of subpopulation abundance” value is 0.92. The same measure for `CCN(CC)CCOC(=O)C(O)(c1ccccc1)c1ccccc1` [Benactyzine hydrochloride]: -0.06.

Regarding `N#Cc1nn(-c2c(Cl)cc(C(F)(F)F)cc2Cl)c(N)c1[S+]([O-])C(F)(F)F` (stereo not given) [Fipronil], the “z-score of subpopulation abundance” value is -0.72. Under `C[C@H]1O[C@H](O[C@H]2[C@H](O)[C@@H](O)[C@@H](O)[C@H](O)[C@@H]2O)[C@@H](N)C[C@@H]1NC(=N)C(=O)O` [Kasugamycin hydrochloride] stands 0.34; under `CCN(C)C(=O)Oc1cccc([C@H](C)N(C)C)c1` [Rivastigmine Tartrate], -0.01.

`O=C(O[C@H]1C[C@H]2CC[C@@H](C1)[N+]21CCCC1)C(O)(c1ccccc1)c1ccccc1` [Trospium chloride]: the “z-score of subpopulation abundance” value was -0.13.

Take `Cn1cc(C2=C(c3cn(C4CCN(Cc5ccccn5)CC4)c4ccccc34)C(=O)NC2=O)c2ccccc21`: the “z-score of subpopulation abundance” value was -0.2. `C#C[C@]1(O)C=C[C@H]2[C@@H]3CCC4=CC(=O)CC[C@@H]4[C@H]3CC[C@@]21CC` [Gestodene]: the “z-score of subpopulation abundance” value worked out at 0.24. `COc1ccc2[nH]cc(CCN)c2c1` [5-Methoxytryptamine]: the “z-score of subpopulation abundance” value was found to be 0.78.
